Measurements published in PubChem BioAssay (Tox21).
Records with an inconclusive call do not appear. Values without a mark were called inactive. Calls of active or inactive are those of the source. Calls come from the whole dose curve; as a rule, active = well fitted inhibition curve with a large enough effect in the repeat runs; inconclusive = weak or mixed curves; inactive = flat fitted curve, though single readings scatter.

Assay: qHTS assay to identify small molecule HDAC inhibitors (AID 1259364); note: top concentration of the series differs between compounds; nearly all actives have a fitted effect of over 45% in size
Conditions: HCT-116 HDAC-Glo I/II luminescence, 2 h; series mostly up to 92.4 µM; activity change, negative = inhibition: at the top concentration
Source text: U.S. Tox21 Program National Center for Advancing Translational Sciences [NCATS] NIH Chemical Genomics Center [NCGC] U.S. Environmental Protection Agency [EPA] National Institutes of Environmental Health Sciences [NIEHS] National Toxicology Program [NTP] U.S. Food and Drug Administration [FDA] Tox21 Assay Overview: Histone deacetylases (HDACs) are a group of epigenetic enzymes that regulate gene expression by histone deacetylation. HDACs are capable of introducing epigenetic modifications and such aberrations contribute to the onset and progression of several human diseases, thus making HDACs a popular therapeutic target. For identifying endogenous class I/II HDAC inhibitors a homogenous, luminogenic HDAC I/II cell based assay was used to measure the relative activity of class I and II HDACs from cells. Wild type HCT-116 cells were used to screen Tox21 libraries for identifying class I/II HDAC inhibitors.
Tox21 Assay Protocol Summary: HCT-116 cells were dispensed at 1,500 per well in 5uL of culture medium into white solid bottom 1536-well plates (Greiner Bio-One, Monroe, NC) using a Multidrop Combi (Thermo Scientific, Waltham, MA) dispenser. The assay plates were incubated at 37 C and 5% CO2 for an overnight, and then 23nL of compounds dissolved in DMSO and positive control were transferred using a Pintool station (Wako, San Diego, CA). The assay plates were incubated at 37C and 5% CO2 for 2hr. After compound treatment, 4uL of HDAC-Glo reagent (Promega Corporation, Madison, WI) was added to each well of the assay plates using Flying Reagent Dispenser (FRD, Aurora Discovery, San Diego, CA) and incubated the assay plates at room temperature for 30min. The luminescence signal was quantified using a ViewLux plate reader (Perkin Elmer, Shelton, CT).
% is set by controls: 0 for no effect and ±100 for the full control effect.

SMILES	activity change, negative = inhibition	Potency
CN(C)[C@@H]1C(=O)C(C(N)=O)=C(O)[C@@]2(O)C(=O)C3=C(O)c4c(O)ccc(Cl)c4[C@@](C)(O)[C@H]3C[C@@H]12	-3.54%	–
CC(=O)OC1(c2ccccc2)CCN(CCc2ccccc2)CC1	4.36%	–
CCC[CH2][Sn]([CH2]CCC)([CH2]CCC)[O]C(=O)c1ccccc1	-3.5%	–
Cc1ccc(C(=O)Cl)cc1	1.45%	–
C[As+](C)(C)CC(=O)[O-]	-6.3%	–
C[C@@H]1CC[C@@]2(OC1)O[C@H]1[C@@H](O)[C@H]3[C@@H]4CC[C@H]5C[C@@H](O[C@@H]6O[C@H](CO)[C@H](O[C@@H]7O[C@H](CO)[C@@H](O)[C@H](O[C@@H]8OC[C@@H](O)[C@H](O)[C@H]8O)[C@H]7O[C@@H]7O[C@H](CO)[C@@H](O)[C@H](O[C@@H]8O[C@H](CO)[C@@H](O)[C@H](O)[C@H]8O)[C@H]7O)[C@H](O)[C@H]6O)[C@H](O)C[C@]5(C)[C@H]4CC[C@]3(C)[C@H]1[C@@H]2C	1.92%	–
c1ccc2c(c1)[nH]c1cnccc12	-7.04%	–
CN(C)C(=S)S	–	inactive
O=C(O)C1C2CCC(O2)C1C(=O)O (stereo not given)	–	inactive
CC[C@H](C)[C@H]1O[C@]2(C=C[C@@H]1C)C[C@@H]1C[C@@H](C/C=C(\C)[C@@H](O[C@H]3C[C@H](OC)[C@@H](O[C@H]4C[C@H](OC)[C@@H](O)[C@H](C)O4)[C@H](C)O3)[C@@H](C)/C=C/C=C3\CO[C@@H]4[C@H](O)C(C)=C[C@@H](C(=O)O1)[C@]34O)O2	-2% [at 42.5 µM]	–
Cc1cc(Cl)ccc1O[C@H](C)C(=O)O	-0.0476%	–
CCOCn1c(-c2ccc(Cl)cc2)c(C#N)c(Br)c1C(F)(F)F	-7.85%	–
C=CCC1=C(C)C(OC(=O)C2C(C=C(C)C)C2(C)C)CC1=O (stereo not given)	-0.444%	–
CCCCCCCCCC[N+](C)(C)CCCCCCCCCC	10.4%	–
CC(C)N1C(=O)N(c2ccccc2)CSC1=NC(C)(C)C	-16.1%	–
CC(C)(O)c1cnn2c(-c3ccc(F)c(-c4c(F)cccc4C#N)c3)cnc2n1	-2.55%	–
CCCCN(CCCC)C(=S)[S-].CCCCN(CCCC)C(=S)[S-].[Zn+2]	-10.3%	–
Cc1c(Cl)c(=O)oc2cc(OP(=O)(OCCCl)OCCCl)ccc12	-1.64% [at 42.5 µM]	–
CCc1cc(C)cc(CC)c1-c1c(OC(=O)C(C)(C)C)n2n(c1=O)CCOCC2	-12%	–
Cn1[nH]nnc1=S	-9%	–

SMILES	activity change, negative = inhibition	Potency
CCOCCOC(C)=O	2.18%	–
CCOP(=S)(OCC)SCS(=O)(=O)CC	-2.61%	–
Oc1cc(Cl)c(Cl)c(Cl)c1	-11.8%	–
C=COCCCl	0.791%	–
[Cl][Sb]([Cl])[Cl]	-6.56%	–
NC(=O)c1ccc(N)nc1	0.206%	–
CCCCCCCCCBr	0.743%	–
O=[N+]([O-])c1ccc(Oc2ccc(C(F)(F)F)cc2[N+](=O)[O-])cc1	0.406%	–
O=[N+]([O-])c1cc([N+](=O)[O-])c2ccccc2c1	6.71%	–
O=C1NCN(c2ccccc2)C12CCN(CC1COc3ccccc3O1)CC2 (stereo not given)	-1.44% [at 42.5 µM]	–
FC(F)(F)c1cccc(C2=CCN(CCc3ccc4ccccc4c3)CC2)c1	3.04% [at 42.5 µM]	–
Oc1cccc(-c2ccccc2)c1	-23%	–
C1CCC2CCCCC2C1 (stereo not given)	-4.18%	–
CCCCCCCCCCBr	-0.203%	–
C=CCOC(N)=O	0.948%	–
O=C(CCl)C(Cl)Cl	-14%	–
C[C@]12CC[C@H](O)C[C@H]1CC[C@@H]1[C@@H]2C[C@@H](O)[C@]2(C)[C@@H](C3=CC(=O)OC3)CC[C@]12O	-3.84%	–
CC(=[OH+])/C=C(/C)[O-].CC(=[OH+])/C=C(\C)[O-].CC(=[OH+])/C=C(\C)[O-].[Fe]	4.16%	–
Clc1ccc(C(c2ccccc2Cl)C(Cl)(Cl)Cl)cc1 (stereo not given)	–	inactive
CC(O)C#N (stereo not given)	3.08%	–
